Measured values: PubChem BioAssay AID504424 (National Center for Advancing Translational Sciences (NCATS), 2011)
Some of the results follow. Activity calls are given as the source filed them.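 Rule for the calls: active = compounds that showed inhibition of Dyrk1a and received a fitted potency; inactive = compounds that showed no inhibition.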

The compounds below were run against Dual specificity tyrosine-phosphorylation-regulated kinase 1A (Homo sapiens) (UniProt Q13627) (assay: Kinase Inhibition Study on Inhibitors of Dyrk1a (Reaction Biology data)). Details: Reaction Biology kinase assay, 10 uM ATP.
Source text: NIH Molecular Libraries Probe Production Centers Network [MLPCN] NIH Chemical Genomics Center [NCGC] MLPCN Grant: 1R03MH084827-01 Assay Submitter (PI): Tom Misteli NCGC Assay Overview: Alternative splicing of pre-mRNAs plays a major role in the regulation of eukaryotic gene expression. Alternative splicing is now thought to be one of the primary reasons for the complexity of higher organisms leading to an average of three protein isoforms per gene. Aberrant splicing can lead to a number of diseases and is known to play a role in rare genetic diseases such as progeria syndrome. Hutchinson-Gilford Progeria Syndrome (HGPS) is a pediatric premature aging disease caused by a spontaneous mutation in the lamin A/C (LMNA) gene due to a single point mutation in the lamin A gene effecting 1 in 4 million people. To identify both specific splicing modulators of the lamin A gene as well as general splicing modulators, a cell-based HTS assay was developed using a minigene reporter system (AIDs, 1459 & 1487). […] The Clk family is part of the CMGC group of protein kinases which includes Dyrks and are essential kinases found in all eukaryotes. […] This AID is to summarize the activity of these analogs in Dyrk1a.
All kinase reactions were performed using 10 uM ATP in the assay. 100% activity was taken from kinase reactions with DMSO alone (the vehicle used for compound stock solutions).

**Q.** `CC(Nc1ncnc2ccc(-c3ccc4c(c3)OCO4)cc12)c1ccco1` (centres undefined) was tested. Which Potency did it give?
**A.** Its Potency is 5.6 µM (active).

**Q.** For `CN(Cc1cncn1C)c1ncnc2ccc(-c3ccc4c(c3)OCO4)cc12`, which Potency is on record?
**A.** The Potency was 2.45 µM (active).

**Q.** How did the Potency turn out when `c1nc(N2CCOCC2)c2cc(-c3ccc4c(c3)OCO4)ccc2n1` was run?
**A.** Its Potency is 0.723 µM (active).

**Q.** Which Potency does the source give for `c1coc(CCNc2ncnc3ccc(-c4ccc5c(c4)OCO5)cc23)c1` here?
**A.** The Potency was 0.074 µM (active).
